This passage reports composite z-score and z-score results from PubChem BioAssay.

The nature of assay [1]: small molecules captured by biotinylated probe aFSTL3 – biochemical, small-molecule microarray, fluorescence 635/667, stem cell growth factor project, primary screen (AID 1064).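 Further: measures binding of the biotinylated anti-FSTL3 antibody to printed compounds.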 The settings on record: higher = more signal.
A short description of assay [2]: binders from COS7 lysate, DM2A8 probe, primary screen, torsin A project, cell lysate, small-molecule microarray, fluorescence 635/667 (AID 1065). The settings on record: higher = more signal, COS7 lysate expressing mutant human TOR1A.
Assay [3] in a line: small molecules captured by biotinylated probe aFGF2 – biochemical, small-molecule microarray, fluorescence 635/667, stem cell growth factor project, primary screen (AID 1067).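 Further: measures binding of biotinylated aFGF2 protein to printed compounds on slides; z-score merges feature fluorescence and signal-to-noise across triplicate slides.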 Particulars: higher = more signal.
Assay [4] can be described thus: small molecules captured by biotinylated probe aFGF10 – biochemical, small-molecule microarray, fluorescence 635/667, stem cell growth factor project, primary screen (AID 1071).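 Further: score merges 667 nm spot intensity and signal to noise from triplicate slides.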 Particulars: higher = more signal.
Assay [5] concerns the target Neurogenic locus notch homolog protein 2 (Homo sapiens) (UniProt Q04721). As to the kind of experiment: small molecules binding Notch2 protein – biochemical, small-molecule microarray, 635 nm fluorescence, stem cell growth factors, primary screen (AID 1073). Particulars: higher = more signal.
Assay [6] deals with Pro-neuregulin-1, membrane-bound isoform (Homo sapiens) (UniProt Q02297). Briefly: small molecules binding neuregulin-1 protein – biochemical, small-molecule microarray, fluorescence 635/667, psychiatric disease protein project, primary screen (AID 1075).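 Further: score combines 667 nm spot fluorescence with signal to noise.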 The settings on record: NRG1 binding, 635 nm fluorescence, higher = more signal.
Sequence of Pro-neuregulin-1, membrane-bound isoform (Homo sapiens) (Q02297 whole entry, looked up, the tested form may be a part, canonical isoform): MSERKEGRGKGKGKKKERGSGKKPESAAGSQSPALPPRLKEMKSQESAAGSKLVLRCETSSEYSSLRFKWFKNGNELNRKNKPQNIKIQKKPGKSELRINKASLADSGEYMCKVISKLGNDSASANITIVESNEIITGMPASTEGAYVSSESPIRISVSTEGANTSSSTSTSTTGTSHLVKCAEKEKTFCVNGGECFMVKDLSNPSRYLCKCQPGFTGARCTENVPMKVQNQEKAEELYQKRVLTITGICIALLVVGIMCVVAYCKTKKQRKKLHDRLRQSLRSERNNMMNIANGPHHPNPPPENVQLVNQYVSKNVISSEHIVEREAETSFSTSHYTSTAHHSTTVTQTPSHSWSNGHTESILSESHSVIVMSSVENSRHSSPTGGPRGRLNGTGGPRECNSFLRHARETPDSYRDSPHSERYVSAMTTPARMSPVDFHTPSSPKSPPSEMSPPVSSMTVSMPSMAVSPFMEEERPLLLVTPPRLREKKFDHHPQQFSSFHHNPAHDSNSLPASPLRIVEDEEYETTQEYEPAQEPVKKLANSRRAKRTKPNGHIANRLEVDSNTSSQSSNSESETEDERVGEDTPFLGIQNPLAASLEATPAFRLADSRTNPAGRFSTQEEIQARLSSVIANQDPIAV
The test system of assay [7] is Neuregulin-1 EGF-like domain. Briefly: small molecules binding NRG1 EGF domain – biochemical, small-molecule microarray, 635 nm fluorescence, primary screen (AID 1081).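 Further: binding of the protein to compounds printed on small-molecule microarray slides.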 Particulars: higher = more signal.
Assay [8] is described as follows: FRG1 expression reporter modulators in myotubes – cell-based, C2C12 myotubes, firefly/Renilla luciferase, luminescence, FRG1 inhibition for FSHD, primary screen (AID 1084). Particulars: FRG1 promoter luciferase, higher = more signal, called active from +8 up or from −8 down.
Assay [9] in a line: small molecules captured by biotinylated probe aFST – biochemical, small-molecule microarray, fluorescence 635/667, stem cell growth factor project, primary screen (AID 1086).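 Further: score merges 667 nm fluorescence with signal-to-noise of each printed compound spot.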 The settings on record: higher = more signal.
Assay [10] is described as follows: binders of probe aHhip on microarray, primary screen, stem cell growth factor project, biochemical, small-molecule microarray, fluorescence 635/667 (AID 1087).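 Further: score merges spot fluorescence at 667nm with spot signal to noise ratio.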 The settings on record: higher = more signal.
Assay [11] relates to PRMT1 (protein arginine N-methyltransferase 1). Briefly: small molecules binding arginine methyltransferase PRMT1 – biochemical, small-molecule microarray, 635 nm fluorescence, primary screen (AID 1088).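 Further: binding of Prmt1 protein to compounds spotted on small-molecule microarray slides.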 The settings on record: higher = more signal.
A short description of assay [12]: growth effects on S. cerevisiae YJM789 – YJM789 clinical isolate, OD600, 24 h, basal, primary screen (AID 1089).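 Further: growth of clinical yeast isolate S. cerevisiae YJM 789 seeded 1000 cells per well; test concentration not given here.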 The settings on record: higher = more signal, called active from +8 up or from −8 down.
Assay [13] in a line: S. pombe growth modifiers, basal conditions – strain 972, OD600, 24 h, no modulator, primary screen (AID 1090).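 Further: basal condition with compound alone and no growth modifier present; test concentration not given here.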 Particulars: S. pombe 972 growth, higher = more signal, called active from +8 up or from −8 down.
Assay [14] in a line: budding yeast growth modifiers under rapamycin – strain BY4716, OD600, 96 h, primary screen (AID 1091). Further: test concentration not given here. The settings on record: S. cerevisiae BY4716 + rapamycin, higher = more signal, called active from +8 up or from −8 down.
Assay [15] concerns the target Torsin-1A-interacting protein 2 (Homo sapiens) (UniProt Q8NFQ8). As to the kind of experiment: small molecules binding lysate-expressed LULL1 – cell lysate, human LULL1 lysate, 635/667 nm fluorescence, primary screen (AID 1092).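 Further: probe is lysate of COS7 cells overexpressing human LULL1; score merges per-feature 667 nm fluorescence with signal-to-noise.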 Particulars: small-molecule microarray, hLULL1 lysate binding, 635 nm fluorescence; higher = more signal.
Assay [16] can be described thus: optical density change of DRC41 E. coli – strain DRC41, OD650, 24 h, E. coli filamentation project, primary screen (AID 1093).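 Further: MC1000 strain lacking acrAB efflux and sulA so SOS filamentation is blocked; test concentration not given here.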 Particulars: E. coli DRC41 growth, higher = more signal, called active from +8 up or from −8 down.
The nature of assay [17]: probe aLefty2 binding to arrayed compounds – biochemical, biotinylated probe, 635/667 nm fluorescence, primary screen (AID 1094).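 Further: score merges spot fluorescence near 667 nm with spot signal-to-noise ratio.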 The settings on record: small-molecule microarray, higher = more signal.
Assay [18] concerns Noggin (protein binding on small-molecule microarray). As to the kind of experiment: small molecules binding Noggin protein – biochemical, 635/667 nm fluorescence, primary screen (AID 1095).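 Further: score merges 667 nm feature fluorescence with signal to noise over triplicate slides.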 The settings on record: 635 nm fluorescence, higher = more signal.
The target of assay [19] is Neurogenic locus notch homolog protein 3 (Homo sapiens) (UniProt Q9UM47). As to the kind of experiment: small molecules binding NOTCH3 protein – biochemical, 635/667 nm fluorescence, primary screen (AID 1096). The settings on record: small-molecule microarray, 635 nm fluorescence, higher = more signal.
Sequence of Neurogenic locus notch homolog protein 3 (Homo sapiens) (Q9UM47 whole entry, looked up): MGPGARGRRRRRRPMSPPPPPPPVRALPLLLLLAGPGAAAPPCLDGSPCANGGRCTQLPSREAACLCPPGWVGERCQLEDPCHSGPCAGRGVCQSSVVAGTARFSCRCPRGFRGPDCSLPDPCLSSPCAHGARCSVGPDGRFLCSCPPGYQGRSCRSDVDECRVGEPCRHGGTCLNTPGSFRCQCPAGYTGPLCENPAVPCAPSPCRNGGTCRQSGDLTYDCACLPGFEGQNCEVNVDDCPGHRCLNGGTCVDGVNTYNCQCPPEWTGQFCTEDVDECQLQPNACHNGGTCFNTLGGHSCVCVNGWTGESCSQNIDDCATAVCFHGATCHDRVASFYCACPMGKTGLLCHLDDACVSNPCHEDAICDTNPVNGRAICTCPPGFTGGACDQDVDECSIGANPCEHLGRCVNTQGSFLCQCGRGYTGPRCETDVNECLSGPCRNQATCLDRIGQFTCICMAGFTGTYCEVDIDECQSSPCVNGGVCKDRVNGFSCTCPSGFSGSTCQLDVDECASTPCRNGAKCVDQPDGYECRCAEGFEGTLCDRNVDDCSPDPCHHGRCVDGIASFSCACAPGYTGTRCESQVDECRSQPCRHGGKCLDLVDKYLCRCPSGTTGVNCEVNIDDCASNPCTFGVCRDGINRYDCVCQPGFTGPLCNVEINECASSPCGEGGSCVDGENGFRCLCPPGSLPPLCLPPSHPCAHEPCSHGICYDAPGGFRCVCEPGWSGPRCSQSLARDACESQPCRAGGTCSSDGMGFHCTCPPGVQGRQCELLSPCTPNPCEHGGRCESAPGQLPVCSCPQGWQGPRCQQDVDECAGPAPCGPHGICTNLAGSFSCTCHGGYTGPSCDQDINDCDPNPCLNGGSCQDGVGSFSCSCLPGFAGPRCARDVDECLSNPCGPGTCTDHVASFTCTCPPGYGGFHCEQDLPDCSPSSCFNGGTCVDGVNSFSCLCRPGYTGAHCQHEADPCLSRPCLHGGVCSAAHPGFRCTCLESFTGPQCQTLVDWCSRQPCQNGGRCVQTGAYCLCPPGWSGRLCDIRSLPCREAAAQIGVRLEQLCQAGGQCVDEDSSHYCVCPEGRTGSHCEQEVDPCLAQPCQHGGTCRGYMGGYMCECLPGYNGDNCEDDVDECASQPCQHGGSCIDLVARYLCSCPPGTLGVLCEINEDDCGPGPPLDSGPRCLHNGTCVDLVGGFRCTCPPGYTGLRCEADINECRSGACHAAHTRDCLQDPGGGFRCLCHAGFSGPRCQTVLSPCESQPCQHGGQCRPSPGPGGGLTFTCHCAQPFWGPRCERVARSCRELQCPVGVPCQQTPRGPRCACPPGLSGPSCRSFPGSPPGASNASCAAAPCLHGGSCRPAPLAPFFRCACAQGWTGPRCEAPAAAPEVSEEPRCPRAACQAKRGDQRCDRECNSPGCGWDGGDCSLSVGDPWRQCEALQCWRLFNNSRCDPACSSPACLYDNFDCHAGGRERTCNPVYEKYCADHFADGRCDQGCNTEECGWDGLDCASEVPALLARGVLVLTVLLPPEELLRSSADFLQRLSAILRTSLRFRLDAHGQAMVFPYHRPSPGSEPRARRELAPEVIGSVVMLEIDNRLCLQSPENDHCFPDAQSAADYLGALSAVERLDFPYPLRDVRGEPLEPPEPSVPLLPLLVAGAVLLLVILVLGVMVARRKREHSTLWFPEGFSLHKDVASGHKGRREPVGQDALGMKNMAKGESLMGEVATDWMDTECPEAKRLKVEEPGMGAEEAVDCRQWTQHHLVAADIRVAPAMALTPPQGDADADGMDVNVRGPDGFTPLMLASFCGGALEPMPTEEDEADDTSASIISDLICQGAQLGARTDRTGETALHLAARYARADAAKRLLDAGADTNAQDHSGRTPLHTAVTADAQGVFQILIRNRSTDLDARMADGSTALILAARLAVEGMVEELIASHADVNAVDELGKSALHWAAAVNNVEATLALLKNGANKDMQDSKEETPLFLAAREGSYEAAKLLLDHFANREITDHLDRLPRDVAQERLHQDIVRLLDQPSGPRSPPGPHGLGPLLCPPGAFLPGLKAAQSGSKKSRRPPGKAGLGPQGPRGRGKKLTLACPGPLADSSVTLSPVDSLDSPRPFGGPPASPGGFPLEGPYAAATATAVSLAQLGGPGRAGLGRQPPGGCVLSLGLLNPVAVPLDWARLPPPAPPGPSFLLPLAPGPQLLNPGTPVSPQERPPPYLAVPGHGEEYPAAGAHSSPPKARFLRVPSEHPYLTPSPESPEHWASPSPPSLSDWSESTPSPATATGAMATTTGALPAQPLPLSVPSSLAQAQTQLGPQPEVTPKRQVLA
Assay [20] in a line: probe aEGFR binding to arrayed compounds – biochemical, biotinylated probe, 635/667 nm fluorescence, primary screen (AID 1097).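 Further: probe is a biotinylated anti-EGFR antibody binding compounds printed on slides; score combines fluorescence near 667 nm and signal to noise of each spot.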 Particulars: small-molecule microarray, higher = more signal.

Active and inactive are the calls of the source.

Sequence of Torsin-1A-interacting protein 2 (Homo sapiens) (Q8NFQ8 whole entry, looked up): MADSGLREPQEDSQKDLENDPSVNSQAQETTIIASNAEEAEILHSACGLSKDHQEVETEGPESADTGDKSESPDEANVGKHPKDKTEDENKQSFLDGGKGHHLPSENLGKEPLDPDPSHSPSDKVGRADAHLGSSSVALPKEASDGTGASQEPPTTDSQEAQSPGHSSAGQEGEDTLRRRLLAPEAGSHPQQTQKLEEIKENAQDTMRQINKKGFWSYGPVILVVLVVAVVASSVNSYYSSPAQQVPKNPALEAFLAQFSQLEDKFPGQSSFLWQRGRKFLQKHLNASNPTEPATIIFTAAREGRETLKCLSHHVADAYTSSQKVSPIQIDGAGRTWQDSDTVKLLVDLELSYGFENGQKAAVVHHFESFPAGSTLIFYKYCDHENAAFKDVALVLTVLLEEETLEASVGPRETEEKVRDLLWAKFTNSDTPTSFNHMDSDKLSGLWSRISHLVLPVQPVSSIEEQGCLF

As for `COCC1=C2[C@@H](CCc3ccccc3)OB(O)C[C@@H]2[C@@H]2C(=O)N(Cc3ccccc3)C(=O)[C@@H]2C1`, the composite z-score was -0.505 in assay [1]; -0.138 in assay [2]; -0.0419 in assay [3]; 0.135 in assay [4]; -0.0585 in assay [5]; 0.0327 in assay [6]. Also, the composite z-score in [7] was -0.0593; in [9], -0.492; in [10], -0.201; in [11], 0.229; in assay [15] it was 0.295; in assay [17], -0.155. Also, the composite z-score is 0.198 in assay [18], -0.0497 in assay [19] and -0.132 in assay [20]. The z-score in assay [8] was -3.66 (inactive); in assay [12], -0.471 (inactive); in assay [13] it was -1.22 (inactive); in [14] it was -0.37 (inactive); in assay [16], -0.715 (inactive).
For the compound `CCCC[C@@H]1C[C@H]1[C@@H](NC(=O)c1ccc(-c2ccccc2)cc1)c1ccc(-c2ccccc2)cc1`, the composite z-score in [1] is -0.129; in assay [2], 0.0257; in [3] it was 0.702; in [4], 0.711; in assay [5], 0.286; in assay [6], 0.0352. In addition, the composite z-score in [7] was 0.217; in [9], 0.0469; in [10], 0.107; in assay [11] it was 0.407; in assay [15] it was 0.983; in assay [17], -0.0986. Besides, the figures for the composite z-score in assay [18], in assay [19] and in assay [20] were 0.677, 1 and -0.109, respectively. Moreover, the z-score in assay [8] is -1.11 (inactive); in assay [12], -0.38 (inactive); in [13], -6.62 (inactive); in [14], -2.47 (inactive); in assay [16], -1.08 (inactive).
Turning to `COCCOC(=O)N1C(=O)[C@@]2(c3ccccc31)[C@H](c1ccc(O)cc1)N1[C@H](c3ccccc3)[C@H](c3ccccc3)OC(=O)[C@H]1[C@@H]2C(=O)N1CCc2cc(OC)c(OC)cc2C1`, the composite z-score in assay [1] was 0.21; in [2], 0.0749; in assay [3] it was 0.0631; in [4], 0.691; in assay [5], 1.15; in assay [6] it was 1.08. The composite z-score was 0.938 in assay [7]; 1.05 in assay [9]; -0.179 in assay [10]; 1.54 in [11]; 1.17 in [15]; 0.0191 in assay [17]. The composite z-score in [18] was 1.04; in assay [19], 1.06; in assay [20], 0.101. Also, the z-score is -1.47 (inactive) in assay [8]; -1.36 (inactive) in [12]; 0.201 (inactive) in [13]; 1.3 (inactive) in assay [14]; -0.121 (inactive) in assay [16].
As for `CC(C)C(=C=CC[C@H](O)c1ccccc1OCCO)C[C@H](O)c1ccccn1`, the composite z-score is -0.102 in assay [1]; 1.51 in [2]; -0.125 in assay [3]; 0.486 in assay [4]; 0.695 in [5]; 1.66 in [6]. Further, the composite z-score in assay [7] was 1.36; in assay [9], 0.164; in assay [10], -0.201; in [11], 0.813; in [15], 2.27; in assay [17], 0.0374. The results for the composite z-score in assay [18], in assay [19] and in assay [20] were 0.247, 0.719 and 0.151, respectively. The z-score in assay [8] is -1.68 (inactive); in assay [12], 0.241 (inactive); in assay [13], -0.709 (inactive); in [14] it was -0.365 (inactive); in [16], 0.662 (inactive).
For the compound `Cc1ccc(F)cc1S(=O)(=O)N[C@@H]1CCN(Cc2ccc(-c3ccccc3)cc2)C1`, the composite z-score is 0.111 in assay [1]; 0.504 in [2]; -0.0894 in assay [3]; 1.04 in [4]; 0.332 in assay [5]; 0.0558 in assay [6]. Moreover, the composite z-score turned out to be 1.07 in assay [7]; 0.204 in assay [9]; 0.107 in [10]; 0.126 in assay [11]; 0.12 in assay [15]; 0.144 in assay [17]. Besides, the composite z-score in [18] was 0.713; in [19], 0.481; in [20] it was -0.0565. For the same compound, the z-score in assay [8] is -1.72 (inactive); in assay [12], -26.5 (active); in assay [13], -21.3 (active); in assay [14] it was -4.06 (inactive); in assay [16] it was -19.9 (active).
